The results in this text go back to PubChem BioAssay (NCI).

Compounds without any hit were thinned out: in the full panel of roughly 83,000, 20% have a hit.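 Values shown are percent growth following 48 h exposure of cells in 96-well plates to a single concentration of compound; below 10 was considered active.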 Unmarked numbers belong to inactive results. Active and inactive are the calls of the source.

Common to all, as to assay: NCI-60 one-dose screen, 48 h (100 = growth as untreated, 0 = no growth, -100 = all killed)
The subject of one experiment is HCT-15 colon. To be noted: 10 µM unless noted.
Another experiment concerns HT29 colon. The conditions noted are these: 10 µM unless noted.
The test system of a further experiment is SNB-19 CNS. To be noted: 10 µM unless noted.
A further experiment relates to U251 CNS. To be noted: 10 µM unless noted.
Another experiment has as its system PC-3 prostate. To be noted: 10 µM unless noted.
In the next experiment the test system is SK-MEL-5 melanoma. The conditions noted are these: 10 µM unless noted.
The next experiment concerns UACC-62 melanoma. The conditions noted are these: 10 µM unless noted.
The subject of a further experiment is LOX IMVI melanoma. The conditions noted are these: 10 µM unless noted.
The subject of another experiment is SK-MEL-28 melanoma. To be noted: 10 µM unless noted.
The subject of the next experiment is SK-MEL-2 melanoma. The conditions noted are these: 10 µM unless noted.
A further experiment has as its system EKVX NSCLC. To be noted: 10 µM unless noted.
For the next experiment, the system named is SN12C renal. The conditions noted are these: 10 µM unless noted.
For the next experiment, the system named is UO-31 renal. The conditions noted are these: 10 µM unless noted.
A further experiment has as its system TK-10 renal. To be noted: 10 µM unless noted.
A further experiment deals with ACHN renal. To be noted: 10 µM unless noted.
In the next experiment the test system is CAKI-1 renal. To be noted: 10 µM unless noted.
For another experiment, the system named is A498 renal. The conditions noted are these: 10 µM unless noted.
The next experiment has as its system CCRF-CEM leukemia. To be noted: 10 µM unless noted.
For the next experiment, the system named is MOLT-4 leukemia. The conditions noted are these: 10 µM unless noted.
A further experiment concerns SNB-75 CNS. The conditions noted are these: 10 µM.

On to `Nc1ccc(C(=O)CSc2nc3ccccc3[nH]2)cc1`, for which the growth in the experiment on HCT-15 colon is 99.6%; in the experiment with HT29 colon it was 110%; with SNB-19 CNS it was 102%; with U251 CNS it was 96.9%; in the experiment with PC-3 prostate it was 104%; in the experiment with SK-MEL-5 melanoma, 97.9%. The growth was 90.6% in the experiment with UACC-62 melanoma; 106% with LOX IMVI melanoma; 116% in the experiment with SK-MEL-28 melanoma; 121% in the experiment with SK-MEL-2 melanoma; 81.7% in the experiment with EKVX NSCLC; 102% in the experiment on SN12C renal. Further, the growth was 87.5% with UO-31 renal; 109% with TK-10 renal; 110% in the experiment with ACHN renal; 96.1% with CAKI-1 renal; 87.5% with A498 renal; 106% in the experiment on CCRF-CEM leukemia. Also, in the experiment on MOLT-4 leukemia, the growth was 124%.

With `COc1cc(/C=C/C(=O)c2c(C)nc3ccccc3c2C)ccc1OCCCCOc1cc2c(cc1OC)C(=O)N1CCC[C@H]1C=N2`, the growth was -79.6% (active) with HCT-15 colon; -73.3% (active) in the experiment with HT29 colon; -100% (active) in the experiment on SNB-75 CNS; -90.1% (active) in the experiment with SNB-19 CNS; -97.8% (active) with U251 CNS; -24.6% (active) in the experiment on PC-3 prostate. In addition, the growth in the experiment on SK-MEL-5 melanoma is -100% (active); in the experiment on UACC-62 melanoma, -99.2% (active); in the experiment with LOX IMVI melanoma it was -92.2% (active); in the experiment on SK-MEL-28 melanoma it was -85.5% (active); in the experiment with SK-MEL-2 melanoma, -100% (active); in the experiment with EKVX NSCLC, -26% (active). In addition, the growth was -29.6% (active) with SN12C renal; -93.9% (active) in the experiment with UO-31 renal; -48.4% (active) with TK-10 renal; -80.7% (active) with ACHN renal; -34.5% (active) with CAKI-1 renal; -84.5% (active) in the experiment on A498 renal. Also, the growth is -36.8% (active) with CCRF-CEM leukemia and -44.7% (active) in the experiment with MOLT-4 leukemia.

`C=COC(=O)CCCCCCCCC`: the growth in the experiment with HCT-15 colon is 113%; in the experiment with HT29 colon, 100%; in the experiment on SNB-19 CNS, 97.6%; in the experiment with U251 CNS it was 105%; in the experiment on PC-3 prostate, 102%; with SK-MEL-5 melanoma, 107%. Moreover, the growth was 99.2% in the experiment with UACC-62 melanoma; 98.5% with LOX IMVI melanoma; 106% in the experiment on SK-MEL-28 melanoma; 108% in the experiment on SK-MEL-2 melanoma; 94.1% in the experiment with EKVX NSCLC; 106% with SN12C renal. For the same compound, the growth with UO-31 renal was 85.7%; in the experiment with TK-10 renal, 109%; in the experiment with ACHN renal it was 104%; in the experiment on CAKI-1 renal it was 92.8%; with A498 renal, 96.4%.

In the case of `COc1cc(C(=O)/C=C/c2c(C)n([O-])c3ccc(C(F)(F)F)cc3[n+]2=O)cc(OC)c1OC`, the growth is 86.1% in the experiment with HCT-15 colon; 5.72% (active) in the experiment with HT29 colon; 90.9% in the experiment with SNB-19 CNS; 87.1% in the experiment on U251 CNS; 91.8% in the experiment on PC-3 prostate; 102% in the experiment on SK-MEL-5 melanoma. For the same compound, the growth in the experiment on UACC-62 melanoma was 91.4%; in the experiment with LOX IMVI melanoma, 88.4%; with SK-MEL-28 melanoma, 98.8%; in the experiment on SK-MEL-2 melanoma it was 95.5%; with EKVX NSCLC, 115%; in the experiment with SN12C renal, 88.3%. Also, the growth in the experiment on UO-31 renal is 47.1%; in the experiment on TK-10 renal, 42.4%; in the experiment on ACHN renal it was 53.6%; in the experiment on CAKI-1 renal it was -11.9% (active); in the experiment on A498 renal, 115%; in the experiment on CCRF-CEM leukemia it was 36.6%. The growth with MOLT-4 leukemia was 65.4%.

Take `CC(C)(C)n1cc(-c2ccnc(NCCCNS(=O)(=O)c3ccccc3)c2)c(-c2cccc(O)c2)n1`: the growth with HCT-15 colon was -4.07% (active); in the experiment with HT29 colon, 8.45% (active); in the experiment with SNB-19 CNS it was 76%; in the experiment with U251 CNS, 48.5%; in the experiment with PC-3 prostate it was 30.3%; in the experiment on SK-MEL-5 melanoma, 16.1%. The growth was 59.8% in the experiment with UACC-62 melanoma; -43.3% (active) with LOX IMVI melanoma; 44.1% in the experiment on SK-MEL-28 melanoma; 60.1% in the experiment on SK-MEL-2 melanoma; 57.3% in the experiment on EKVX NSCLC; 52.8% in the experiment on SN12C renal. Further, the growth in the experiment with UO-31 renal was 55.7%; in the experiment on TK-10 renal, 89.7%; with ACHN renal, 45.6%; in the experiment on CAKI-1 renal, 52.9%; in the experiment on A498 renal, 40.2%; in the experiment with CCRF-CEM leukemia, 35.1%. Moreover, the growth with MOLT-4 leukemia was 32.1%.

As to `Clc1ccc(-c2nc3ccccc3s2)cc1Cl`, the growth in the experiment on HCT-15 colon was 96.6%; in the experiment on HT29 colon, 97.2%; with SNB-19 CNS it was 93.6%; with U251 CNS, 86.9%; in the experiment on PC-3 prostate, 89%; in the experiment on SK-MEL-5 melanoma, 89.8%. Further, the growth is 88.2% with UACC-62 melanoma; 88.4% in the experiment on LOX IMVI melanoma; 106% in the experiment on SK-MEL-28 melanoma; 94.8% in the experiment on SK-MEL-2 melanoma; 85.3% with EKVX NSCLC; 92.3% with SN12C renal. Further, the growth is 72.3% in the experiment on UO-31 renal; 81.5% with TK-10 renal; 93.3% with ACHN renal; 83.9% in the experiment with CAKI-1 renal; 77% in the experiment with A498 renal.

For `O=C(c1ccccc1)c1c(/C=C/c2ccccc2)c2ccccc2[nH]c1=O`, the growth with HCT-15 colon was 101%; in the experiment with HT29 colon, 106%; in the experiment on SNB-19 CNS, 79.4%; in the experiment with U251 CNS, 90.5%; in the experiment on PC-3 prostate, 89.5%; in the experiment on SK-MEL-5 melanoma, 96.4%. Moreover, the growth was 70.3% with UACC-62 melanoma; 105% in the experiment with LOX IMVI melanoma; 113% in the experiment on SK-MEL-28 melanoma; 92.6% with SK-MEL-2 melanoma; 98.2% in the experiment with EKVX NSCLC; 92.7% with SN12C renal. The growth is 73.6% with UO-31 renal; 97.8% with TK-10 renal; 93.5% with ACHN renal; 91.8% with CAKI-1 renal; 97.6% in the experiment on A498 renal; 87.6% in the experiment with CCRF-CEM leukemia. The growth in the experiment on MOLT-4 leukemia was 84.1%.

On to `Clc1ccc2c(NC3CCC(NC4CCCCC4)CC3)ccnc2c1` (stereo not given), for which the growth was 29.6% in the experiment on HCT-15 colon; 7.7% (active) with HT29 colon; 79.6% in the experiment with SNB-75 CNS; 81.9% with SNB-19 CNS; 35.8% in the experiment with U251 CNS; 59.2% in the experiment on PC-3 prostate. In addition, the growth was 18.6% in the experiment with SK-MEL-5 melanoma; -31.3% (active) with UACC-62 melanoma; 35.6% in the experiment on LOX IMVI melanoma; -10.5% (active) in the experiment with SK-MEL-28 melanoma; 55.2% in the experiment with SK-MEL-2 melanoma; 68.1% in the experiment with EKVX NSCLC. For the same compound, the growth in the experiment on SN12C renal was 74.1%; in the experiment on UO-31 renal, 56.2%; with TK-10 renal, 48.8%; with ACHN renal, 58.2%; in the experiment on CAKI-1 renal, 47.9%; with A498 renal, 62.5%. The growth in the experiment on CCRF-CEM leukemia was 70.2%; in the experiment with MOLT-4 leukemia, 56.9%.
